Assay results from the supplement of paper PMC7411054.
Structures can show the parent of a compound that is named as a salt.

Key:
Conditions in all cases: treatment time: 24 h
[1] = tested on: WPMY1-CANX-COX4; assay: lowest phenotypically active concentration; higher = less potent
Method in brief: (§1)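 Fifteen gene-edited A549, HepG2 and WPMY1 reporter lines (BFP segmentation plus GFP and RFP/FusionRed markers) were treated at 0.3, 1, 3 or 9 µM for 24 h, four wells each, then imaged live. Live-cell features per well were normalised to DMSO control wells. Deviation required ≥3 of 4 wells beyond the 95th percentile of DMSO Euclidean distances, and reproducibility required median replicate Pearson correlation above the 95th percentile of non-replicates. Phenotypic activity needed both criteria.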

[2] = tested on: A549-ACTB-RAB5A; assay: phenotypically active (imaging signature differs from DMSO and reproducible) at any of 0.3-9 uM (binary (1 = active, 0 = inactive)); higher = active
Method in brief: as §1

[3] = tested on: A549-CANX-COX4; assay: as above
Method in brief: as §1

[4] = tested on: A549-GM130-SQSTM1; assay: as above
Method in brief: as §1

[5] = tested on: A549-TP53BP1-CLTA; assay: as above
Method in brief: as §1

[6] = tested on: A549-TUBA1B-RELA; assay: as above
Method in brief: as §1

[7] = tested on: HepG2-ACTB-RAB5A; assay: as above
Method in brief: as §1

[8] = tested on: HepG2-CANX-COX4; assay: as above
Method in brief: as §1

[9] = tested on: HepG2-GM130-SQSTM1; assay: as above
Method in brief: as §1

[10] = tested on: HepG2-TP53BP1-CLTA; assay: as above
Method in brief: as §1

[11] = tested on: HepG2-TUBA1B-RELA; assay: as above
Method in brief: as §1

[12] = tested on: WPMY1-ACTB-RAB5A; assay: as above
Method in brief: as §1

[13] = tested on: WPMY1-CANX-COX4; assay: as above
Method in brief: as §1

[14] = tested on: WPMY1-GM130-SQSTM1; assay: as above
Method in brief: as §1

[15] = tested on: WPMY1-TP53BP1-CLTA; assay: as above
Method in brief: as §1

[16] = tested on: WPMY1-TUBA1B-RELA; assay: as above
Method in brief: as §1

[17] = tested on: A549-GM130-SQSTM1; assay: lowest phenotypically active concentration; higher = less potent
Method in brief: as §1

[18] = tested on: WPMY1-GM130-SQSTM1; assay: as above
Method in brief: as §1

SMILES | lowest phenotypically active concentration [1] | phenotypically active [2] | phenotypically active [3] | phenotypically active [4] | phenotypically active [5] | phenotypically active [6] | phenotypically active [7] | phenotypically active [8] | phenotypically active [9] | phenotypically active [10] | phenotypically active [11] | phenotypically active [12] | phenotypically active [13] | phenotypically active [14] | phenotypically active [15] | phenotypically active [16] | lowest phenotypically active concentration [17] | lowest phenotypically active concentration [18]
O=C(/C=C/c1ccc(O)cc1)c1ccc(O)cc1O [Isoliquiritigenin] | 9 µM | 0 (inactive) | 0 (inactive) | 0 (inactive) | 0 (inactive) | 1 (active) | 0 (inactive) | 0 (inactive) | 1 (active) | 0 (inactive) | 0 (inactive) | 0 (inactive) | 1 (active) | 0 (inactive) | 1 (active) | 0 (inactive) |  | 
O=C1NN(c2ccc(F)c(Cl)c2)C(=O)/C1=C\c1ccc([N+](=O)[O-])o1 | 9 µM | 0 (inactive) | 0 (inactive) | 1 (active) | 0 (inactive) | 0 (inactive) | 0 (inactive) | 0 (inactive) | 0 (inactive) | 0 (inactive) | 0 (inactive) | 0 (inactive) | 1 (active) | 1 (active) | 0 (inactive) | 0 (inactive) | 3 µM | 9 µM
CC(CCc1ccc(O)cc1)NCCc1ccc(O)c(O)c1 (stereo not given) [Dobutamine hydrochloride] |  | 0 (inactive) | 0 (inactive) | 0 (inactive) | 0 (inactive) | 0 (inactive) | 0 (inactive) | 0 (inactive) | 0 (inactive) | 0 (inactive) | 0 (inactive) | 0 (inactive) | 0 (inactive) | 1 (active) | 0 (inactive) | 0 (inactive) |  | 3 µM
